The results in this text go back to PubChem BioAssay AID624094 (National Center for Advancing Translational Sciences (NCATS), 2012).

Results filed as inconclusive are left out. The source made the active and inactive calls. Calls come from the whole dose curve; as a rule, active = well fitted inhibition curve with a large enough effect; inconclusive = small, poorly fitted or top-dose-only effect; inactive = flat fitted curve, though single readings scatter.

This assay deals with Dual specificity protein kinase CLK4 (Homo sapiens) (UniProt Q9HAZ1). Description: Confirmation Assay for Inhibitors of Clk4 (Kinase-Glo Assay): KU probe. Particulars: recombinant Clk4, Kinase-Glo ATP luminescence; series mostly up to 76.9 µM. The method in brief: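 RS repeat peptide (100 uM) and ATP (1 uM) phosphorylated by 25 nM Clk4 (final) in Tris pH 7.5 with MgCl2, EGTA, DTT and Triton X-100. After 4.5 h at room temperature, remaining ATP read as Kinase-Glo luminescence.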
Background: Kinase-Glo measures the ATP left after a reaction by luminescence.

Dual specificity protein kinase CLK4 (Homo sapiens), sequence (Q9HAZ1 whole entry, looked up): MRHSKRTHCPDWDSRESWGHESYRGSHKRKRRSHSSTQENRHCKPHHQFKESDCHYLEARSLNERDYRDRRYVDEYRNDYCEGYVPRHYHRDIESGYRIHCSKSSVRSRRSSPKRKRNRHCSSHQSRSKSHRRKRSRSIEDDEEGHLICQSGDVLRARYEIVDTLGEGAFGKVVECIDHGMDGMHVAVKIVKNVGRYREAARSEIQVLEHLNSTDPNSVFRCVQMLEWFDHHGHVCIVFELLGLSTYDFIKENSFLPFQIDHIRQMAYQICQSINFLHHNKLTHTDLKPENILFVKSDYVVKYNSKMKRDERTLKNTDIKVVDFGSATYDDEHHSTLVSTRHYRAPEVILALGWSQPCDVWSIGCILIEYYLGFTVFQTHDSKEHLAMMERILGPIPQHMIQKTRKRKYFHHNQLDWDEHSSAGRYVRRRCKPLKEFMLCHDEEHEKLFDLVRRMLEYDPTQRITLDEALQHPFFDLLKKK

Turning to `COc1ccc(CNc2ccnc(-c3cccc(C#N)c3)n2)cc1`, the Potency was 9.23 µM (active).

Turning to `COc1ccc(-c2nccc(NCc3ccc(Cl)c(Cl)c3)n2)cc1`, the Potency is 11.6 µM (active).

`O=C(Nc1ccnc(-c2ccc3c(c2)OCO3)n1)c1cnc(Cl)c(Cl)c1`: the Potency entry is “inactive”.

Consider `CN(C)c1ccc(-c2ncccn2)cc1`, for which the Potency entry is “inactive”.

Regarding `Fc1ccc(CNc2ccnc(-c3ccc4c(c3)OCO4)n2)cc1Br`, the Potency was 13 µM (active).

As to `c1cncc(CNc2ccnc(-c3ccc4cn[nH]c4c3)n2)c1`, the Potency is 0.292 µM (active).

For the compound `Clc1ccc(CNc2ncncc2-c2ccc3c(c2)OCO3)cc1`, the Potency was 5.82 µM (active).

Regarding `c1nc(NC[C@@H]2CCCO2)c2cc(-c3ccc4c(c3)OCO4)ccc2n1`, the Potency is 0.0292 µM (active).

Turning to `Clc1ccc(CNc2nccc(-c3ccc4cn[nH]c4c3)n2)cc1Cl`, the Potency was 5.82 µM (active).

Turning to `c1cc(-c2ccc3c(c2)OCO3)nc(Nc2ccc3c(c2)OCO3)n1`, the Potency was 0.116 µM (active).

Take `c1coc(CNc2ncnc3ccc(-c4ccc5c(c4)OCO5)cc23)c1`: the Potency was 0.0463 µM (active).

Turning to `FC(F)(F)c1cc(Br)cc(Nc2nccc(-c3ccc4c(c3)OCO4)n2)c1`, the Potency was 0.13 µM (active).

Turning to `COc1cccc(-c2ccnc(NCc3ccc(Cl)c(Cl)c3)n2)c1`, the Potency is 3.68 µM (active).

In the case of `c1cc(-c2ccoc2)nc(-c2ccc3c(c2)OCO3)n1`, the Potency was 4.12 µM (active).

`Clc1cc(Cl)cc(CNc2ccnc(-c3ccc4c(c3)OCO4)n2)c1`: the Potency is 4.12 µM (active).

Consider `CN(C)c1ccc(-c2nccc(NCc3ccc(Cl)cc3)n2)cc1`, for which the Potency result is “inactive”.

Turning to `CN(C)c1ccc(-c2nccc(NCc3ccccc3)n2)cc1`, the Potency result was “inactive”.

For `c1coc(-c2ccnc(-c3ccc4c(c3)OCO4)n2)c1`, the Potency is 8.23 µM (active).

With `COc1ccc(-c2ccnc(NCc3ccc(Cl)cc3)n2)cc1`, the Potency is 0.184 µM (active).

Consider `Cc1noc(C)c1-c1nccc(NCc2ccc(Cl)cc2)n1`, for which the Potency result is “inactive”.

As for `Clc1cncc(CNc2ccnc(-c3ccc4c(c3)OCO4)n2)c1`, the Potency was 16.4 µM (active).

For `O=C(O)c1ccc(-c2ccc3ncnc(NCC4CCCO4)c3c2)o1` (stereo not drawn), the Potency is 0.654 µM (active).

As to `Cc1noc(C)c1-c1ncccn1`, the Potency entry is “inactive”.

As for `Brc1ccc(CNc2nccc(-c3ccc4c(c3)OCO4)n2)cc1Br`, the Potency was 0.0823 µM (active).

For `CN(CC1CCCCO1)c1ncnc2ccc(-c3ccc4c(c3)OCO4)cc12` (stereo not drawn), the Potency was 0.0463 µM (active).

With `c1cc(-c2ccoc2)nc(-c2ccoc2)n1`, the Potency is 5.82 µM (active).

As for `CC(C)(C)CNc1ncnc2ccc(-c3ccc(C(=O)O)o3)cc12`, the Potency is 0.463 µM (active).

As to `Clc1cc(CNc2ccnc(-c3ccc4c(c3)OCO4)n2)ccn1`, the Potency was 3.68 µM (active).
